The values that follow come from PubChem BioAssay (NCATS).

For test [1], the target named is Cellular tumor antigen p53 (Homo sapiens) (UniProt P04637). Briefly: Primary qHTS for small molecule compounds that upregulate eGFP-tagged delta133p53alpha (in N-terminal) cells. (AID 2060322).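 For activation: cells pre-induced with doxycycline then dosed without doxycycline; series mostly up to about 56 µM; 0% = DMSO vehicle and 100% = reference activator.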 Note: nearly all actives have a fitted effect of over 75% in size. Note: potency is the fitted concentration of half-maximal effect. As to conditions: NCI-H358 eGFP-delta133p53alpha fluorescence, 24 h; activation: stronger effect = higher value. The gist of the method: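 NCI-H358 cells pre-induced 24 h with 10 ng/ml doxycycline for eGFP-delta133p53alpha, plated dox-free and exposed 24 h at 37C to titrated compounds. Fixed, Hoechst-stained; gated GFP peak intensity by laser scanning cytometry, normalized to DMSO (0%) and 57.5 uM 5-azacytidine (100%).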
(In general: qHTS replaces the single test concentration by a dilution series.)

Test [2] concerns the target Aldehyde dehydrogenase, mitochondrial (Homo sapiens) (UniProt P05091). As to the kind of experiment: qHTS for Inhibitors of the Aldehyde Dehydrogenase Family (ALDH2) Primary screen (AID 2061308).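 Note: plate controls were vehicle for no effect and reference inhibitor for full effect; nearly all actives have a fitted effect of over 55% in size.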
Test [3] addresses Retinaldehyde dehydrogenase 3 (Homo sapiens) (UniProt P47895). Briefly: qHTS for Inhibitors of the Aldehyde Dehydrogenase Family (ALDH1A3) Primary screen (AID 2061315).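 Note: plate controls were DMSO vehicle for no effect and reference inhibitor for full effect.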

Inconclusive results are not listed. A number with no mark means an inactive call. Calls of active or inactive are those of the source. Calls come from the whole dose curve; as a rule, active = well fitted curve in the direction sought with a large enough effect; inconclusive = small, poorly fitted or top-dose-only effect, or another doubt; inactive = no such curve, though single readings can be large; an effect the other way counts as inactive or inconclusive.

Chain of Cellular tumor antigen p53 (Homo sapiens) (P04637 whole entry, looked up): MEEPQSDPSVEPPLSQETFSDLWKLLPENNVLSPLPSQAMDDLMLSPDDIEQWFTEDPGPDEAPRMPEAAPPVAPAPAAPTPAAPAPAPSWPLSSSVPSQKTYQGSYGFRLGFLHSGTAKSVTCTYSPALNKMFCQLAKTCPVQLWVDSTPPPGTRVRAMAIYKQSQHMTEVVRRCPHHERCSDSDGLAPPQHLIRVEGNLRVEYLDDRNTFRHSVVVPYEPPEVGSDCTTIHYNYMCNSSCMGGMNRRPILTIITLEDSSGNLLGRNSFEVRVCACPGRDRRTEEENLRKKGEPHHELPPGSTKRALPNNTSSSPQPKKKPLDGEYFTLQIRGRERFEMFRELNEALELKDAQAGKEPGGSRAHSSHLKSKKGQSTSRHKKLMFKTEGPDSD

For `OCC(CO)(CO)NCC(O)Cn1c2ccc(Cl)cc2c2cc(Cl)ccc21` (centres undefined), the Potency in test [1] is 23.9 µM (active). The Potency entry in test [2] and in test [3] was “inactive” in each case.
Regarding `CC(C)C1CCC(CO)=CC1/C=C(\CO)C(=O)OCC1(O)CCC(C(C)C)C2C=C(C(=O)O)COC(=O)C21` (centres undefined), in test [1], the activation was 9.16%. Also, the Potency entry in test [2] and in test [3] was “inactive” throughout.
With `C[C@@H](Cc1cc2c(c(C(N)=O)c1)N(CCCO)CC2)NCCOc1ccccc1OCC(F)(F)F`, the activation in test [1] is 13.7%. The Potency result in test [2] and in test [3] was “inactive” each time.
For the compound `O=C(O)/C=C/c1ccc(-c2ccc(O)c(C34CC5CC(CC(C5)C3)C4)c2)cc1`, in test [1], the Potency was 26.9 µM (active). Besides, the Potency entry in test [2] and in test [3] was “inactive” in each case.
As for `O=C(O)C(O[C@@H]1O[C@H](CO[C@@H]2O[C@H](CO)[C@@H](O)[C@H](O)[C@H]2O)[C@@H](O)[C@H](O)[C@H]1O)c1ccccc1` (some centres undefined), the activation in test [1] is -16%. Also, the Potency entry in test [2] and in test [3] was “inactive” each time.
Regarding `CCc1ccc(Cc2ccc3c(c2)[C@]2(OC3)O[C@H](CO)[C@@H](O)[C@H](O)[C@H]2O)cc1`, in test [1], the activation was 7%. Further, the Potency entry in test [2] and in test [3] was “inactive” throughout.
`O=c1c2ccccc2nc2n1CCC2O` (centres undefined): the activation in test [1] was -3.82%. The Potency result in test [2] and in test [3] was “inactive” in each case.
Take `C/C(=C\CCC(C)C1CC(O)C2(C)C3CCC4C(C)(C)C(OC5OCC(O)C(O)C5O)CCC45CC35CC(O)C12C)C(=O)O` (centres undefined): the activation in test [1] is 17.6%. The Potency entry in test [2] and in test [3] was “inactive” each time.
`CC(C)(O)C1CCC2(C)C3C(O)C4C(C13)C42CO` (centres undefined): the activation in test [1] is 3.57%. Moreover, the Potency result in test [2] and in test [3] was “inactive” in each case.
Take `O=c1c2cccnc2n(-c2cccc([N+](=O)[O-])c2)c(=O)n1Cc1ccncc1`: in test [1], the activation is -20%. Further, the Potency entry in test [2] and in test [3] was “inactive” throughout.
As to `C=C1[C@H](OC(C)=O)[C@H]2[C@@H](OC(C)=O)[C@](C)(OC(C)=O)C[C@]2(OC(C)=O)C(=O)[C@H](C)/C=C/C(C)(C)C(=O)[C@H](OC(=O)C(C)CC)[C@H]1OC(C)=O` (some centres undefined), the activation in test [1] is -14.5%. Further, the Potency entry in test [2] and in test [3] was “inactive” throughout.
Consider `O=C1OCC(c2ccccc2)=C1Cc1ccccc1`, for which the activation in test [1] is -8.4%. Also, the Potency result in test [2] and in test [3] was “inactive” in each case.
Turning to `C=C[C@]1(C)C=C2CCC3C(C)(CCC[C@@]3(C)C(=O)O)C2CC1` (some centres undefined), the activation in test [1] is 3.57%. Also, the Potency entry in test [2] and in test [3] was “inactive” in each case.
Turning to `CC(C)(OC1OC(CO)C(O)C(O)C1O)C1CCC(O)(CO)C2CC(=O)C(C)(O)C2C1` (centres undefined), the activation in test [1] was 22.9%. Also, the Potency result in test [2] and in test [3] was “inactive” throughout.
Consider `C[N+]1(C)[C@@H]2CC[C@H]1CC(OC(=O)C(O)c1ccccc1)C2` (some centres undefined), for which the activation in test [1] was 13.7%. In addition, the Potency result in test [2] and in test [3] was “inactive” each time.
For the compound `COC1=CC(=O)O/C1=C(/OC)[C@@H]1O[C@H]1c1ccccc1`, the activation in test [1] is -3.05%. The Potency result in test [2] and in test [3] was “inactive” in each case.
`CC(=O)O[C@H]1C[C@@H](O)C(C)(C)C2C[C@@H](OC(C)=O)[C@]3(C)C(CC[C@@]4(C)[C@H](c5ccoc5)OC(=O)[C@H]5O[C@]543)[C@]21C` (some centres undefined): the activation in test [1] is 11.6%. Moreover, the Potency entry in test [2] and in test [3] was “inactive” in each case.
Consider `Cc1ccc(C(C)C)c(O[C@@H]2O[C@H](CO)[C@@H](O)[C@H](O)[C@H]2O)c1`, for which, in test [1], the activation is -1.53%. For the same compound, the Potency result in test [2] and in test [3] was “inactive” in each case.
As for `C/C=C(/COC(=O)/C(C)=C/C)C(=O)OC(CC)c1ccc(OC)c(OC)c1` (centres undefined), the activation in test [1] was -15.2%. Further, the Potency entry in test [2] and in test [3] was “inactive” each time.
In the case of `C[C@@H]1O[C@@H](O[C@H]2[C@@H]3C=CO[C@@H](O[C@@H]4O[C@H](CO)[C@@H](O)[C@H](O)[C@H]4O)[C@@H]3[C@@]3(CO)O[C@@H]23)[C@H](O)[C@H](O)[C@H]1OC(=O)/C=C/c1ccc(O)cc1`, the activation in test [1] was -25.2%. Further, the Potency entry in test [2] and in test [3] was “inactive” each time.
As to `O=C(Nc1ccc(N2C(=O)[C@@H]3[C@H](C2=O)[C@@H]2C=C[C@H]3C2)c(Cl)c1)c1ccccn1`, the activation in test [1] was -11.7%. Further, the Potency result in test [2] and in test [3] was “inactive” throughout.
Consider `N#C/C(=C1\Nc2ccccc2S1)c1ccnc(NCCc2cccnc2)n1`, for which, in test [1], the Potency was 19 µM (active). In addition, the Potency result in test [2] and in test [3] was “inactive” throughout.
Take `C[N+]1(C)[C@@H]2C[C@@H](OC(=O)C(O)(c3cccs3)c3cccs3)C[C@H]1[C@@H]1O[C@@H]12`: the activation in test [1] was 8.63%. Moreover, the Potency entry in test [2] and in test [3] was “inactive” each time.
As to `CCOc1cn(-c2ccc(F)cc2C)nc1C(=O)Nc1ccc(Oc2ccnc3cc(OC)c(OC)cc23)c(F)c1`, in test [1], the activation was 12.5%. In addition, the Potency entry in test [2] and in test [3] was “inactive” each time.
In the case of `CC(=O)OC[C@@]12[C@@H](OC(C)=O)C[C@@H](C)[C@](C)([C@@H]3C[C@H]4C=CO[C@H]4O3)[C@H]1CCC[C@]21CO1`, the activation in test [1] was 0%. The Potency result in test [2] and in test [3] was “inactive” each time.
For the compound `COCC1OC(n2cnc3c(=O)[nH]cnc32)C(O)C1O` (centres undefined), the activation in test [1] was 6.11%. Moreover, the Potency entry in test [2] and in test [3] was “inactive” throughout.
As to `O=S(=O)(N[C@H]1CCCC[C@@H]1N1CCOCC1)c1ccc(Cl)cc1`, the activation in test [1] is -16.3%. Also, the Potency entry in test [2] and in test [3] was “inactive” in each case.
As for `COC1CC(=O)C23C(=O)NC(Cc4c[nH]c5ccccc45)C2C(C)C2(C)OC2C3/C=C/CC(C)CC1O` (centres undefined), the Potency in test [1] was 13.1 µM (active). Further, the Potency result in test [2] and in test [3] was “inactive” each time.
